Experimental data reported in PubChem BioAssay AID1159580 (chemical genetic matrix, 2015).
About 2,000 (36%) of roughly 5,500 compounds were called active. Not shown: some 18% with an inconclusive outcome. No stated cut-off is given here; in the data, active means normalized growth mostly below about 0.91 (no sharp cut-off); inconclusive means no clear call, values can overlap the other calls; inactive means mostly above about 0.92. The list shows a part of the results.

Assay: chemical genetic growth profiling, strain panel (AID 1159580);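 further: tested at 20 µM; growth read once vehicle control cultures reached saturation at 30 °C; 1 = growth at the plate median or of vehicle wells; lower values mean less growth of the strain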
Details: S. cerevisiae deletion strains, growth OD

Measured: normalized growth

CC(=O)CC(=O)CCC(=O)O
inactive: locus YAL021C, strain ccr4, hits give low values 0.991 | locus YAL026C, strain drs2, hits give low values 1.05 | locus YAL030W, strain snc1, hits give low values 1.02 | locus YBL061C, strain skt5, hits give low values 1.03 | locus YBR009C, strain hhf1, hits give low values 1.03 | locus YBR023C, strain chs3, hits give low values 1.03 | locus YBR171W, strain sec66, hits give low values 1.04 | locus YBR231C, strain swc5, hits give low values 1.03 | locus YBR279W, strain paf1, hits give low values 1.02 | locus YCL011C, strain gbp2, hits give low values 1.02 | locus YCL016C, strain dcc1, hits give low values 1.02 | locus YCL061C, strain MRC1, hits give low values 1.02 | locus YCL069W, strain vba3, hits give low values 1.02 | locus YCR088W, strain abp1, hits give low values 1.02 | locus YDL005C, strain med2, hits give low values 1.03 | locus YDL040C, strain nat1, hits give low values 1.02 | locus YDR001C, strain nth1, hits give low values 1.01 | locus YDR069C, strain doa4, hits give low values 1.03 | locus YDR137W, strain rgp1, hits give low values 1.01 | locus YDR159W, strain sac3, hits give low values 1 | locus YDR195W, strain ref2 0.989 | locus YDR297W, strain sur2, hits give low values 1.01 | locus YDR334W, strain swr1, hits give low values 1.03 | locus YDR335W, strain msn5, hits give low values 1.02 | locus YDR392W, strain spt3, hits give low values 0.95 | locus YEL003W, strain gim4, hits give low values 1.02 | locus YEL037C, strain rad23, hits give low values 1.02 | locus YEL061C, strain CIN8 (second series), hits give low values 1.02 | locus YER015W, strain faa2, hits give low values 1.02 | locus YER016W, strain bim1, hits give low values 1.04 | locus YER111C, strain swi4, hits give low values 1.03 | locus YER155C, strain BEM2 (second series), hits give low values 1.05 | locus YFR010W, strain ubp6, hits give low values 1.03 | locus YGL167C, strain pmr1, hits give low values 1.02 | locus YGL173C, strain kem1, hits give low values 1.03 | locus YGL227W, strain vid30, hits give low values 1.01 | locus YGL240W, strain doc1, hits give low values 1.04 | locus YGL253W, strain hxk2, hits give low values 1.05 | locus YHR013C, strain ard1, hits give low values 1.04 | locus YHR027C, strain rpn1, hits give low values 1.03 | locus YHR030C, strain SLT2, hits give low values 0.982 | locus YHR079C, strain IRE1, hits give low values 0.996 | locus YHR142W, strain chs7, hits give low values 1.02 | locus YJL092W, strain hpr5, hits give low values 1.02 | locus YJL095W, strain BCK1 (second series), hits give low values 1.02 | locus YJL095W, strain BCK1, hits give low values 0.983 | locus YJL115W, strain asf1, hits give low values 1.03 | locus YJL129C, strain trk1, hits give low values 1.01 | locus YJL154C, strain vps35, hits give low values 1.01 | locus YJL164C, strain tpk1, hits give low values 1.01 | locus YJL166W, strain qcr8, hits give low values 1.02 | locus YJL187C, strain SWE1, hits give low values 1.02 | locus YJR066W, strain TOR1, hits give low values 0.962 | locus YKL160W, strain elf1, hits give low values 1 | locus YKR026C, strain gcn3, hits give low values 1.03 | locus YKR091W, strain srl3, hits give low values 1.02 | locus YLL001W, strain dnm1, hits give low values 1.01 | locus YLL026W, hits give low values 1.02 | locus YLL041C, strain sdh2, hits give low values 1.02 | locus YLR027C, strain aat2, hits give low values 1.03 | locus YLR113W, strain HOG1, hits give low values 1.04 | locus YLR221C, strain rsa3, hits give low values 1.01 | locus YLR258W, strain gsy2, hits give low values 1.04 | locus YLR262C, strain YPT6 (second series), hits give low values 1.02 | locus YLR320W, strain mms22, hits give low values 1.03 | locus YLR342W, strain FKS1, hits give low values 1.03 | locus YLR357W, strain rsc2, hits give low values 0.968 | locus YLR370C, strain arc18, hits give low values 1.03 | locus YLR384C, strain iki3, hits give low values 1.03 | locus YML120C, strain ndi1, hits give low values 1 | locus YMR058W, strain fet3, hits give low values 1.02 | locus YMR125W, strain sto1, hits give low values 1.02 | locus YMR129W, hits give low values 1.02 | locus YMR205C, strain PFK2, hits give low values 1.02 | locus YMR231W, strain pep5, hits give low values 1.02 | locus YNL071W, strain lat1, hits give low values 1.03 | locus YNL183C, strain NPR1, hits give low values 0.91 | locus YNL209W, strain ssb2, hits give low values 1.02 | locus YNL248C, strain rpa49, hits give low values 0.989 | locus YNL322C, strain KRE1 (second series), hits give low values 1.02 | locus YNR049C, strain mso1, hits give low values 1.02 | locus YOR001W, strain rrp6, hits give low values 1.01 | locus YOR070C, strain gyp1, hits give low values 1.02 | locus YOR080W, strain dia2, hits give low values 1.01 | locus YOR083W, strain WHI5, hits give low values 1 | locus YOR106W, strain vam3, hits give low values 1.03 | locus YOR231W, strain MKK1, hits give low values 0.992 | locus YOR265W, strain rbl2, hits give low values 1.02 | locus YOR270C, strain vph1, hits give low values 1.11 | locus YOR290C, strain snf2, hits give low values 1.01 | locus YPL051W, strain arl3, hits give low values 1.01 | locus YPL078C, strain atp4, hits give low values 1.01 | locus YPL106C, strain sse1, hits give low values 1.02 | locus YPL240C, strain hsp82, hits give low values 1.03 | locus YPL256C, strain CLN2, hits give low values 0.99
